# An excerpt weighted towards active compounds, which were near 1.2% of everything screened.
# AGP1-GFP MLPCN: modulators of AGP1-GFP expression in yeast TOR pathway, primary screen, cell-based, multiplex flow cytometry, S. cerevisiae, MLPCN library; 3 h; GFP as percent of DMSO wells; GFP response vs DMSO, % at 10 µM; 320,000 compounds, 0.02% hits; AID 2066, 2009;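 active = GFP response relative to DMSO above a set limit, near screen average plus 3 SD, cut at about 150% in these data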;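 also: median GFP channel fluorescence of the gated AGP1 strain per well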
# RPL19A-GFP yeast: RPL19A-GFP expression modulators in yeast, primary screen, cell-based, S. cerevisiae, multiplex flow cytometry, MLPCN. S. cerevisiae RPL19A-GFP strain, 3 h; hits give low values. percent response vs DMSO, % at 10 µM. 330,000 compounds, 0.3% hits. AID 2025, 2009;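 active = percent response vs DMSO below 50%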;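 also: median channel GFP fluorescence of the barcoded RPL19A-GFP strain; ratio of sample median GFP to plate DMSO average so 100% = DMSO; lower means less RPL19A-GFP as with rapamycin TOR inhibition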
# MEP2-GFP yeast: modulators of MEP2-GFP levels in yeast, primary screen, S. cerevisiae, multiplex flow cytometry, MLPCN library; GFP response vs DMSO, % at 10 µM; 330,000 compounds, 0.51% hits; S. cerevisiae MEP2-GFP strain, 3 h; 100% = DMSO control level;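 active = GFP response versus DMSO above a set limit, roughly screen mean plus 3 SD, cut at about 180% in these data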;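 also: median GFP fluorescence of the barcode-gated MEP2-GFP cells per well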
# LAP4 TOR yeast: modulators of LAP4-GFP expression in yeast, primary screen, S. cerevisiae, multiplex flow cytometry, MLPCN library | 3 h; median GFP as percent of DMSO wells | GFP response vs DMSO, % at 10 µM | 320,000 compounds, 0.34% hits;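 active = GFP response vs DMSO above a set limit, about the screen mean plus 3 SD, cut at about 150% in these data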
# Pemphigus Ab inh: inhibitors of pemphigus antibody binding to DSG3, primary screen, biochemical, bead-based, flow cytometry, scFv-GFP. Desmoglein-3 (Homo sapiens), P32926. DSG3-coupled beads, scFv-anti-DSG3-GFP binding; hits give low values. binding (percent of control), % at 10 µM. 310,000 compounds, 0.48% hits. AID 588358, 2011;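 active = binding more than 3 SD below its plate's average and above zero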;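 also: hits lower antibody fragment binding to DSG3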
# Target sequence (P32926 whole entry, looked up, the tested form may be a part): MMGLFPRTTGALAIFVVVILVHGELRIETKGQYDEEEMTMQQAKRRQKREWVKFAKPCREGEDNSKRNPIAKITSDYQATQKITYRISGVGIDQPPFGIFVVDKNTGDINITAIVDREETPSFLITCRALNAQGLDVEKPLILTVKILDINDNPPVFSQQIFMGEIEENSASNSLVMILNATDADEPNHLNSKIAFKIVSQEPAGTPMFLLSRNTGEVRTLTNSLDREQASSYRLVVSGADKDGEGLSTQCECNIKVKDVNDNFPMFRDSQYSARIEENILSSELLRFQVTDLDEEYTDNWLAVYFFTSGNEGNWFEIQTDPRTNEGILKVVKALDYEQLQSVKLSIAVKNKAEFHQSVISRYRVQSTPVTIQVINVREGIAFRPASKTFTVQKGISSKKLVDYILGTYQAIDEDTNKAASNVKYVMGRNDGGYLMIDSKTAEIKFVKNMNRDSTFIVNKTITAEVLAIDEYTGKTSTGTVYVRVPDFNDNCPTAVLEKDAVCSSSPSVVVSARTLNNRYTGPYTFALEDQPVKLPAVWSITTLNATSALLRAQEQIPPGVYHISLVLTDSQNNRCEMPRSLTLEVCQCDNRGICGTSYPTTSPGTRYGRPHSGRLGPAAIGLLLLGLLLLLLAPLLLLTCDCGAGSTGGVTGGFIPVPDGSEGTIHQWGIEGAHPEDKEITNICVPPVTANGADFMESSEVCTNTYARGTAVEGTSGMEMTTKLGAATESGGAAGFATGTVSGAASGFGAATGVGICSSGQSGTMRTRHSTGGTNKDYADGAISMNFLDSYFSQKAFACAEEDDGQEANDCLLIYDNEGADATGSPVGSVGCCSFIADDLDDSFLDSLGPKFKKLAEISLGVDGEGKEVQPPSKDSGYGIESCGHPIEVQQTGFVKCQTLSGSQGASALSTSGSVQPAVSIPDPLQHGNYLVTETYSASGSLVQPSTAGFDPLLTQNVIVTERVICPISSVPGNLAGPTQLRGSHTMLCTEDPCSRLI
# CIT2 TOR yeast: modulators of CIT2-GFP expression in yeast, primary screen, S. cerevisiae, GFP fusion, multiplex flow cytometry, MLPCN library. AID 2029, 2009. S. cerevisiae CIT2-GFP strain, 3 h; 100 means same as DMSO wells. GFP response vs DMSO, % at 10 µM. 320,000 compounds, 0.065% hits;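 active = GFP response relative to DMSO above a set limit, near the screen mean plus 3 SD, cut at about 150% in these data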;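 also: ratio of well median GFP fluorescence to mean of DMSO wells on the plate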
# LAP4-GFP pick2: LAP4-GFP expression modulators in yeast, confirmation, cell-based, second cherry pick, flow cytometry. shares compounds with LAP4 TOR yeast. S. cerevisiae LAP4-GFP strain, 3 h. GFP response vs DMSO, % at 10 µM. 590 compounds, 20% hits. AID 2621, 2010;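 active = GFP signal as percent of the solvent control above about 150%, meaning raised reporter expression, limit read from the data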;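 also: ratio of well median GFP fluorescence to plate DMSO mean so 100% = DMSO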
# MEP2 cherry2: modulators of MEP2-GFP levels in yeast, confirmation, S. cerevisiae, flow cytometry GFP, second cherry picks. shares compounds with LAP4 TOR yeast. 590 compounds, 10% hits. S. cerevisiae MEP2-GFP strain, 3 h. GFP response vs DMSO, % at 10 µM;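 active = GFP signal above 150% of the solvent control wells, that is a rise of more than half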;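 also: median channel GFP fluorescence of all gated yeast cells per well; ratio of median GFP to plate DMSO average so 100% = DMSO level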
# RPL19A GFP CP2: RPL19A-GFP modulators in TOR pathway yeast, confirmation, cell-based, S. cerevisiae, flow cytometry, second cherry pick; shares compounds with LAP4 TOR yeast; S. cerevisiae RPL19A-GFP strain, 3 h; hits give low values; 100% means same as DMSO wells; GFP response vs DMSO, % at 10 µM; 590 compounds, 3% hits; AID 2623, 2010;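 active = under 65% GFP response relative to DMSO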;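 also: median GFP channel fluorescence per well over the all cells gate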
# CIT2 GFP CP2: modulators of CIT2-GFP expression in yeast, confirmation, flow cytometry, second cherry pick, single plex; 590 compounds, 8% hits; shares compounds with LAP4 TOR yeast; S. cerevisiae CIT2-GFP strain, 3 h; DMSO control wells read 100%; GFP response vs DMSO, % at 10 µM;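 active = GFP response vs DMSO above about 150%, limit read from the data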;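 also: median green fluorescence per well over all gated yeast cells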
# AGP1-GFP pick2: AGP1-GFP expression modulators, hit retest, confirmation, cell-based, flow cytometry, S. cerevisiae, cherry pick set 2. shares compounds with LAP4 TOR yeast. S. cerevisiae AGP1-GFP strain, 3 h. percent response vs DMSO, % at 10 µM. 590 tested, under 10 active. AID 2643, 2010;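 active = over 150 percent of DMSO response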;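 also: median GFP channel fluorescence over all cells without mother daughter split; sample median GFP divided by mean DMSO control so 100% equals DMSO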
# s288c autofluor: compound autofluorescence in yeast s288c, dose response, artefact control for yeast TOR pathway GFP screen, s288c strain. AID 2757, 2010. fluorescence change (kMESF span) at 33 µM. shares compounds with LAP4 TOR yeast. 610 tested, under 10 active. S. cerevisiae s288c, 520 nm autofluorescence, flow cytometry, 3 h; hits give high values; zero means same as solvent-only cells;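 active = fluorescence span over the dose series, or activity score, above about 33, limit read from the data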
# s288c autofl DR: autofluorescence of compounds in yeast s288c, dose response, artefact control for yeast TOR pathway GFP screen, primary hits, KU SAR, s288c parental. AID 488829, 2010. S. cerevisiae s288c parental, compound autofluorescence, flow cytometry, 3 h. 110 tested, under 10 active. fluorescence change (span) at 33 µM. shares compounds with LAP4 TOR yeast;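 active = fluorescence change span, or the activity score built from it, above 25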
# TORC1 bypass gr: wild-type yeast growth inhibition sparing TORC1 bypass cells, mechanism study for yeast TOR pathway GFP screen, BY4741 wild type, TORC1 bypass strain. S. cerevisiae BY4741 spot growth rating, 48-72 h; hits give low values. shares compounds with LAP4 TOR yeast. 120 tested, under 10 active. growth rating (0-3) at 30 µM;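 active = growth rating at most 1 for wild type yeast while the TORC1 bypass strain still grows fully, rated 3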
# The depositor's hits bear a star; ? = inconclusive; nt = not tested or not shown; + = active, no number.
SMILES,AGP1-GFP MLPCN,RPL19A-GFP yeast,MEP2-GFP yeast,LAP4 TOR yeast,Pemphigus Ab inh,CIT2 TOR yeast,LAP4-GFP pick2,MEP2 cherry2,RPL19A GFP CP2,CIT2 GFP CP2,AGP1-GFP pick2,s288c autofluor,others
COc1ccc(C(=O)NNC(=S)NC(=O)c2ccco2)cc1,105,106,100,119,99,93,nt,nt,nt,nt,nt,nt,
Cc1onc(-c2c(F)cccc2Cl)c1C(=O)Nc1cc(S(=O)(=O)N2CCCCC2)ccc1O,nt,nt,nt,nt,109,nt,nt,nt,nt,nt,nt,nt,
CCCOc1ccc(C(=O)NNC(=S)NC(C)=O)cc1,109,108,117,137,110,101,nt,nt,nt,nt,nt,nt,
O=C(NNC(=O)c1sccc1-n1cccc1)c1cccc(Cl)c1,100,82,89,203*,99,88,94,96,101,107,95,nt,
C#CCOc1c(Br)cc(/C=C2/C(=O)ON=C2C)cc1OC,89,91,98,197*,102,95,187*,136,93,122,101,0.51,
O=C(O)C1C2C=CC(C2)C1C(=O)NCc1ccco1 (configuration not stated),98,99,92,101,97,95,nt,nt,nt,nt,nt,nt,
COc1ccc(/C=N/OCC(=O)NCC(C)C)c(OC)c1,101,96,102,95,108,105,nt,nt,nt,nt,nt,nt,
COc1cccc2c1C1COC3C4CC(C(=O)O)C(C(C2)N13)N4C (configuration not stated),nt,nt,nt,nt,93,nt,nt,nt,nt,nt,nt,nt,
Cc1cc(C)cc(-c2nnc(SCC(=O)c3ccc4c(c3)OCCO4)o2)c1,97,102,104,102,94,96,nt,nt,nt,nt,nt,nt,
CC(=O)Oc1oc(-c2ccccc2)nc1C=Nc1ccccc1,89,104,94,140,247,97,nt,nt,nt,nt,nt,-0.1,
COc1cccc(CNC(=O)c2ccc3c(c2)N(C)CCS3)c1OC,154*,64,759*,258*,88,161*,99,100,99,99,97,nt,
Nc1nonc1C(=O)N/N=C/c1ccc(-c2cccc(C(=O)O)c2)o1,96,98,90,108,nt,90,nt,nt,nt,nt,nt,nt,
O=C1C2C3C=CC(CO)(O3)C2C(=O)N1c1ccc(-c2ccccc2)cc1 (configuration not stated),77,73,84,263*,nt,61,nt,nt,nt,nt,nt,0.71,
N#CC(=C1NC(=O)c2ccccc21)c1nc2ccccc2n1CCO,nt,nt,nt,nt,102,nt,nt,nt,nt,nt,nt,nt,
O=C(/C=C/c1cccc(Cl)c1)c1nc2ccccc2[nH]1,76,79,84,228*,99,69,235*,148,77,142,83,2.7,
ClCc1cc2ccccc2nc1Cl,98,99,104,93,100,106,nt,nt,nt,nt,nt,nt,
CCn1c(=O)c(C(C)=O)c(O)c2ccccc21,79,92,92,174*,114,58,nt,nt,nt,nt,nt,-1.7,
COc1ccc(CNC(=O)[C@@H]2CCCN2C(=O)[C@@H]2Cc3ccccc3CN2C(=O)OC(C)(C)C)cc1,?,?,?,?,106,116,nt,nt,nt,nt,nt,nt,
Cc1nc(N)sc1-c1csc(Nc2ccccn2)n1,nt,nt,nt,nt,102,nt,nt,nt,nt,nt,nt,nt,
COc1cccc(CN2CCNC(=O)C2CC(=O)N(C)C2CCCCC2)c1OC (configuration not stated),107,107,108,94,107,113,nt,nt,nt,nt,nt,nt,
CCc1cc(=O)oc2cc(C)c(CN3CCCC(C)C3)c(O)c12 (configuration not stated),102,97,99,102,100,95,nt,nt,nt,nt,nt,nt,
Cc1nn(-c2ccccc2)nc1C(=O)OCC(=O)N1CCC(C)CC1,93,99,111,100,98,106,nt,nt,nt,nt,nt,nt,
O=C(c1ccc(Cl)cc1)N1CCCCC(Cl)C1=O (configuration not stated),102,101,91,96,118,93,nt,nt,nt,nt,nt,nt,
Cc1cc(N2CCN(C(=O)c3cccs3)CC2)c(F)cc1[N+](=O)[O-],94,104,103,97,102,105,nt,nt,nt,nt,nt,nt,
Cc1ccccc1C(=O)N=c1c(C#N)cc2c(=O)n3cccc(C)c3nc2n1Cc1ccco1,27,110,109,106,nt,?,nt,nt,nt,nt,nt,nt,
COc1ccc(C2=NN(C(=O)c3ccccc3)C(c3ccc(OC)c(OC)c3)C2)c(OC(C)=O)c1 (configuration not stated),83,95,+,101,90,113,102,105,100,104,99,nt,
CCCCC(=O)Nc1ccc(C(N)=O)cc1,98,95,104,97,nt,102,nt,nt,nt,nt,nt,nt,
